Counter-ions that a name gives are not always drawn. ± gives the standard deviation of the averaged measurements.
Molecular target: PARP1 L713F-nLuc biosensor (HCT116) (UniProt P09874)
Test: PARP1 L713F-nLuc/akaLuc ratio relative to DMSO control (biosensor stabilization) (fold change); higher = more PARP1 biosensor stabilization (target engagement / stabilizer), active = hit call of the paper
Settings: stock concentration (mM; final µM = stock mM x 1): 10; 24 h;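 active = log2 fold change beyond 2 SD from the library mean after excluding viability outliers; inactive = within 2 SD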

Chain of PARP1 L713F-nLuc biosensor (HCT116) (P09874 whole entry L713F, looked up): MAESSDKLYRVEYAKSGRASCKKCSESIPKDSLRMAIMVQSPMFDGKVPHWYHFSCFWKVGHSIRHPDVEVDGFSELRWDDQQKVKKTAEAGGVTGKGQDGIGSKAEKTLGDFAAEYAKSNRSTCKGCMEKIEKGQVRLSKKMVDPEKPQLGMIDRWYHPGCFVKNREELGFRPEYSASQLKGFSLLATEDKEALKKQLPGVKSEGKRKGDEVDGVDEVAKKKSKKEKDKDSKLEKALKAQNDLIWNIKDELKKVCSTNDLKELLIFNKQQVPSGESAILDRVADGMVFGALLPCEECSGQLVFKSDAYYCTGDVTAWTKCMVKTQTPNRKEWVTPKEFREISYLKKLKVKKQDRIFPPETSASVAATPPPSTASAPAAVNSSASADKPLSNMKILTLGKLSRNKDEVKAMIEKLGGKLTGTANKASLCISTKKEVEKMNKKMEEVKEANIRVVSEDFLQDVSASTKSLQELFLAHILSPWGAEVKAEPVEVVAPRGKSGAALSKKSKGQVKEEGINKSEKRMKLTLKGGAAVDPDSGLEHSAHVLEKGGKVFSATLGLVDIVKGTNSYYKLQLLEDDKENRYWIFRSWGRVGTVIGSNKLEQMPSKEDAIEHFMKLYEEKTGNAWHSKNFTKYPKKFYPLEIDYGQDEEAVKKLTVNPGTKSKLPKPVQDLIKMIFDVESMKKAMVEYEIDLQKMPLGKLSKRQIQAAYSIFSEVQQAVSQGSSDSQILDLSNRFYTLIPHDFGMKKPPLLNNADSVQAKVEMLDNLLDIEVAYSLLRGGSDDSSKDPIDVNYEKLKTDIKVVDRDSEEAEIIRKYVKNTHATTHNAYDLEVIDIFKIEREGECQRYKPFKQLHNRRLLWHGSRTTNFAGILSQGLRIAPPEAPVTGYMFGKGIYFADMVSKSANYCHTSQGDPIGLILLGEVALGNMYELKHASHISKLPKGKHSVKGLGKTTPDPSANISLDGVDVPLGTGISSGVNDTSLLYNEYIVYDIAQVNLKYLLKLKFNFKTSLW

| SMILES | PARP1 L713F-nLuc/akaLuc ratio |
| --- | --- |
| O=c1[nH]ccc2c(O)cccc12 [1,5-Isoquinolinediol] | 2.7 (active) |
| Cc1ccc(C(=O)Nc2cccc(C(F)(F)F)c2)cc1Nc1nc(-c2cccnc2)nc2c1cnn2C | 0.656 (inactive) |
| CCCC(=O)c1c(O)c(Cc2c(O)c(Cc3c(O)c(C)c(OC)c(C(=O)CCC)c3O)c(O)c(C(=O)[C@@H](C)CC)c2O)c(O)c(C)c1OC [Agrimol B] | 1.14 (inactive) |
| CCC(CC)(NC(=O)C(C)C)C(=O)N[C@@H](CCCN=C(N)N)C(=O)NC1(C(=O)NC(c2ccc(F)cc2)c2ccc(F)cc2)CCCC1 | 0.991 (inactive) |
| CCN(CC)C(=O)c1ccc(Nc2nc(OCC3CCCCC3)c3[nH]cnc3n2)cc1 | 0.71 (inactive) |
| C=CC(=O)N1CCC[C@@H](n2nc(-c3ccc(Oc4ccccc4)cc3)c3c(N)ncnc32)C1 | 0.773 (inactive) |
| O=C(/C=C\n1cnc(-c2cc(C(F)(F)F)cc(C(F)(F)F)c2)n1)NNc1ccccn1 [Verdinexor (KPT-335)] | 0.35 (inactive) |
| O=C(Nc1ccccc1-c1cn2c(CN3CCNCC3)csc2n1)c1cnc2ccccc2n1 [SRT 1720 (Hydrochloride)] | 1.16 (inactive) |
| CC(=O)O[C@@H]1CC[C@@]2(C)[C@@H](CC[C@]3(C)[C@@H]2C(=O)C=C2[C@@H]4[C@@H](C)[C@H](C)CC[C@]4(C)CC[C@]23C)[C@@]1(C)C(=O)O | 1.18 (inactive) |
| C[C@@H]1COCCN1c1cc(C2([S@](C)(=N)=O)CC2)nc(-c2cc[nH]c3nccc2-3)n1 | 1.79 (inactive) |
| CC[C@H](CO)Nc1nc(NCc2ccccc2)c2ncn(C(C)C)c2n1 [Roscovitine (Seliciclib,CYC202)] | 0.975 (inactive) |
| CC(C)c1c(-c2cnn(C(C)(C)C)c2)nc2c(C#N)c[nH]n2c1=O | 1.58 (inactive) |
| Cc1cc(-c2nc(-c3ccc(OC(F)(F)F)cc3)no2)nn1Cc1ccnc(N2CCN(C3CC3)CC2)c1 | 0.46 ± 0.17 |
| CCOC(=O)CCNc1cc(N2CCc3ccccc3CC2)nc(-c2ccccn2)n1 [GSK-J4 (hydrochloride)] | 1.45 (inactive) |
| O=C(NN=Cc1c(O)ccc2ccccc12)c1ccncc1 | 0.653 (inactive) |
| Cn1cc(C2=C(c3c4n(c5ccccc35)CCC(CN)C4)C(=O)NC2=O)c2ccccc21 (stereo not drawn) [Bisindolylmaleimide X (hydrochloride)] | 0.725 (inactive) |
| N#Cc1ccc(C(c2ccc(C#N)cc2)n2cncn2)cc1 [Letrozole] | 1.4 (inactive) |
| COc1cc(OC)c2c(=O)[nH]c(-c3cc(C)c(OCCO)c(C)c3)nc2c1 [Apabetalone] | 1.28 (inactive) |
| N[C@H]1C(O)O[C@H](CO)[C@@H](O)[C@@H]1O (stereo partly drawn) [Glucosamine] | 1.02 (inactive) |

| SMILES | PARP1 L713F-nLuc/akaLuc ratio |
| --- | --- |
| C[C@@H]1CN(CC(=O)Nc2ccc3c(c2)Cc2cccc(-c4cc(=O)cc(N5CCOCC5)o4)c2S3)C[C@H](C)O1 | 0.788 (inactive) |
| COc1cc2ncnc(Nc3ccc(O)c(Br)c3)c2cc1OC | 0.973 (inactive) |
| Cn1ncc(Cl)c1-c1cc(C(=O)N[C@H](CN)Cc2cccc(F)c2)sc1Cl [Afuresertib (hydrochloride)] | 0.764 (inactive) |
| CC(C)(O)c1ccc(-c2nc3c(F)cc(F)cc3c(=O)[nH]2)cc1 [Tankyrase-IN-2] | 2.95 (active) |
| Cc1cc(C)cc(Oc2ccc(CNC(=O)[C@H](C)N)cc2C)c1 | 1.24 (inactive) |
| Cc1cc(Nc2nc(CC3(C(=O)O)CCN(C(=O)c4cccc(Cl)c4Cl)CC3)ccc2F)n[nH]1 | 1.6 (inactive) |
| Cc1cc(C)nc(SCC(=O)Nc2ncc(Cc3cccc(OCc4cn(Cc5ccccc5)nn4)c3)s2)n1 | 0.615 (inactive) |
| Cc1nc(NC(=O)N2CCC[C@H]2C(N)=O)sc1-c1ccnc(C(C)(C)C(F)(F)F)c1 [Alpelisib (BYL719)] | 0.761 (inactive) |
| CNC(=O)c1cnc(NC(=O)C2CC2)cc1Nc1cccc(-c2ncc(F)cn2)c1OC | 0.696 (inactive) |
| Cc1cc(Cl)ccc1OCCCC(=O)NO [Droxinostat] | 2.78 (active) |
| Cc1cc(-c2ccccc2)cc(C(=O)NNS(=O)(=O)c2cccc(O)c2)c1F | 1.16 (inactive) |
| CC(C)=CC(=O)O[C@H]1Cc2cc3ccc(=O)oc3cc2OC1(C)C [Decursin] | 0.768 (inactive) |
| NC(=O)c1ccccc1Nc1ccccc1 | 0.795 (inactive) |
| Oc1cc(O)c2cc(O)c(-c3cc(O)c(O)c(O)c3)[o+]c2c1 [Delphinidin (chloride)] | 1.09 (inactive) |
| CN1C[C@@H](Nc2cnn(C)c(=O)c2Br)C[C@@H](c2ccccc2)C1 | 0.711 (inactive) |
| O=C(O)Cn1nnc(-c2ccc(CN(CCCCOc3ccc(CN4CCCC4)cc3)CCc3ccccc3)cc2)n1 [TH1834 (dihydrochloride)] | 1.29 (inactive) |
| O=c1cc(-c2ccc(O[C@@H]3O[C@H](CO)[C@@H](O)[C@H](O)[C@H]3O)cc2)oc2cc(O)c([C@@H]3O[C@H](CO)[C@@H](O)[C@H](O)[C@H]3O[C@@H]3OC[C@H](O)[C@H](O)[C@H]3O)c(O)c12 [Vaccarin] | 0.723 (inactive) |
| O=[N+]([O-])c1c(Nc2cc(F)cc(Cl)c2)ccc2nonc12 | 1.45 (inactive) |
| Nc1nc(OCc2ccc(CNC(=O)C(F)(F)F)cc2)c2[nH]cnc2n1 [PIN1 inhibitor API-1] | 1.38 (inactive) |

— the supplement of paper PMC11624193, “Coupling cellular drug-target engagement to downstream pharmacology with CeTEAM” (Nature Communications, 2024)
